Drawing on ChEMBL document CHEMBL1157539, “Thousands of chemical starting points for antimalarial lead identification” (Nature, 2010), this text covers Inhibition for 40 molecules.

Molecules are shown by their SMILES.

For this test, the system named is Plasmodium falciparum. Description: GSK_TCMDC: Inhibition of Plasmodium falciparum Dd2 in whole red blood cells, using parasite LDH activity as an index of growth. Test compounds present at 2uM. It counts as functional.
One may read the Inhibition as how much of the control response was suppressed. Low values mean a weak effect, high ones a strong effect. `Cc1cccc2nc(-c3cccc(-c4cccc(NC(=O)c5cccnc5Cl)c4)c3)[nH]c12`: the Inhibition was 32%. As to `Cc1cc(N/N=C/c2cccc([N+](=O)[O-])c2)c2ccccc2n1`, the Inhibition stood at 98%. As for `O=C(Nc1cccc(C(F)(F)F)c1)c1cc([N+](=O)[O-])cc2cn[nH]c12`, the Inhibition was determined as 69%. `CCc1ccc(NC(=O)c2ccc(CN3CCCN(Cc4cccc(O)c4)CC3)cc2)cc1.O=C(O)C(F)(F)F` displayed an Inhibition of 55%. `Cl.O=[N+]([O-])c1cccc(-c2nc3cc(C4=NC5CCCCC5N4)ccc3[nH]2)c1` (stereo not given): the Inhibition is reported as 81%.

Consider `COc1ccc(CCNc2nc(N)c3cc(OC)c(OC)cc3n2)cc1.Cl`, for which the Inhibition is listed as 1%. With `CCn1c(-c2nonc2N)nc2c(-c3cccc(Cl)c3)ncc(OCCCNCCc3c[nH]cn3)c21.O=C(O)C(F)(F)F` the figure was 98%; with `C=CCn1c(Sc2ccc(C#N)c([N+](=O)[O-])c2)nnc1-c1cccc(Cl)c1`, 54%; with `CCCOc1cc(OCCC)cc(-c2ccc(C(=O)Nc3ccc4ccc(C)nc4c3)c(=O)[nH]2)c1`, 76%. With `O=C(N[C@H]1CCN(Cc2ccc(OC3CCN(Cc4ccccc4)CC3)c(Br)c2)C1)c1ccc(Cl)c(Cl)c1.O=C(O)C(F)(F)F` the figure was 30%; with `COc1ccccc1-c1sccc1C(=O)NC1(c2cc(Cl)cc(Cl)c2)CCCC1`, 95%; with `CCn1c(-c2nonc2N)nc2c(-c3cccc(NC(=O)Nc4cccc(Cl)c4)c3)ncc(OCCCN)c21.O=C(O)C(F)(F)F`, 78%. Turning to `COC(=O)C(Cc1ccccc1)C(CSCc1ccc(OC)cc1)C(=O)N[C@@H](C(=O)OC(C)(C)C)c1ccc(C(C)(C)C)cc1` (stereo not given in full), the Inhibition was determined as 44%.

In turn, `CCn1ccc2c(N3CCCS3(=O)=O)cc(C(=O)N[C@@H](Cc3ccccc3)[C@H](O)CNC(C)(C)CCCC(C)C)cc21` showed an Inhibition of 98%. On to `CCC(N)(C#Cc1ccc(-c2c(C)[nH]c(C)c(Br)c2=O)cc1)CC`, for which the Inhibition turned out to be 96%. For `COc1ccc(C(=O)CCC(=O)N(CCSC(C)(C)C)Cc2ccc(-c3ccc(CNCCc4ccc(S(C)(=O)=O)cc4)cn3)cc2)cc1F.O=C(O)C(F)(F)F`, the Inhibition worked out at 42%. In the case of `FC(F)(F)c1ccc(CSc2ccc3nnc(-c4ccccn4)n3n2)cc1`, the Inhibition is 54%. With `COc1ccc2c(OC)c(CNCCCCCCNCc3ccc4cc(OC)ccc4c3OC)ccc2c1.CS(=O)(=O)O` the figure was 49%; with `O=C(O)C(F)(F)F.O=C1CCCN1CCCNCc1cccc(-c2cccc(-c3nc4cc(F)ccc4[nH]3)c2)c1`, 69%. `CCOc1cc2c(cc1OCC)C(c1cc(OC)c(O)cc1Cl)NCC2` (stereo not given) had an Inhibition of 97%. In the case of `COCCNCc1cccc(-c2cc3nccc(Nc4ccc(Oc5ccccc5)cc4)c3cc2Cl)c1`, the Inhibition is recorded as 99%. As for `COc1ccc2ncc(F)c([C@H](O)CN3CCC(NCc4ccc5c(c4)NC(=O)CS5)CC3)c2c1.Cl`, the Inhibition worked out at 98%. Molecule `O=C(NCC1CCC(C(=O)NCCc2ccc(Cl)c(Cl)c2)CC1)c1ccc(O)c(-c2ccc(Cl)c(Cl)c2)c1` (stereo not given) had an Inhibition of 12%. To `CC1CN(c2ccnc3ccc(Sc4ccc(Oc5ccccc5)cc4)cc23)CC(C)N1.Cl` (stereo not given) belongs 99%. For `CC(C)N1CCN(C(=O)c2ccc(CNCCCN3CCN(c4cccc(Cl)c4Cl)CC3)s2)CC1.Cl`, the Inhibition is listed as 44%. With `Clc1ncnc2ncn(Cc3cccc(Br)c3)c12` the figure was 56%; with `CCCCNC(=O)[C@H](CC1CCCCC1)NC(=O)c1ccc(O)c(-c2ccc(Cl)c(Cl)c2)c1`, 99%. For the molecule `Fc1cccc(COc2ccc(Nc3ncnc4sc(C#CC5CCCCN5)cc34)cc2Cl)c1.O=C(O)C(F)(F)F` (stereo not given), the Inhibition is 100%.

Molecule `CNC(=S)NCc1cnc2ccccn12` came in with an Inhibition of 0%.

Take `N#Cc1ccc(N2CCN(Cc3ccc(-c4ccc(-c5nc6cc(C(F)(F)F)ccc6[nH]5)s4)cc3)CC2)nc1.O=C(O)C(F)(F)F`: the Inhibition was found to be 73%.

With `CC(Cc1ccc(NC(=O)c2ccc(CNCc3ccccc3)cc2)cc1)N(CCc1cccc(Cl)c1)C(=O)OC(C)(C)C` (stereo not given), the Inhibition is reported as 2%. `COc1ccc2nccc([C@@H](O)CN3CCC(NC(=O)/C=C/c4cccc(-c5ccccc5)c4)CC3)c2c1` showed an Inhibition of 83%. In the case of `Cc1cc(CNC(=O)c2ccc(-c3ccc(-c4nc5cc(C(F)(F)F)ccc5[nH]4)s3)cc2)on1`, the Inhibition is listed as 56%. With `CC(=O)c1ccccc1C(=O)N1CCOc2ccc(C(O)C(c3ccccc3)c3ccccc3)cc2C1` (stereo not given) the figure was 98%; with `CC(C)Nc1ccc(Nc2ccnc3cc4ccccc4cc23)cc1`, 81%; with `COc1ccc2c(NN=Cc3cccc(C)n3)ccnc2c1`, 51%. With `COc1cc2c(cc1S(=O)(=O)c1ccc(NC(=O)c3ccc4ccccc4c3)cc1)CCN(C)CC2` the figure was 28%. With `CN(c1ccc2c(c1)nc(NCc1ccccc1)n2C)c1ccnc(Nc2ccc(CS(C)(=O)=O)cc2)n1.Cl` the figure was 69%; with `N=C(N)NN=CC(=O)Nc1ccc(Cl)c(Cl)c1`, 0%.

`COc1ccccc1C1CN(Cc2coc3ccccc3c2=O)Cc2ccccc2O1` (stereo not given) came in with an Inhibition of 61%.
